Reference: PubChem BioAssay (EPA / NIEHS)
Records with an inconclusive call do not appear. Active and inactive are the calls of the source. Rule for the calls, unless noted: active = hit-call score of the fitted dose curve at least 0.9, where 1 is the maximum; inactive = score below 0.9.

How the values were obtained:
[1] = CCTE_Harrill_HTTr_Viability_MCF7: CCTE's 6-hour Cell Viability Assessment for the High-Throughput Transcriptomics (HTTr) Platform, in MCF-7 cells cultured in DMEM + 10% fetal bovine serum, Harrill Lab (AID 2284010)
Method in brief: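 PI exclusion, high-content imaging; 8-pt dilution series, 6 h exposure; bidirectional fit vs DMSO (neg. ctrl/baseline); gain of signal = loss of membrane integrity.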

[2] = CCTE_Shafer_MEA_dev_firing_rate_mean: CCTE's Neural Network Formation Assay for Mean Firing Rate, Shafer Lab (AID 2284031);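 note: curve fitted for loss of firing so AC50 reflects decreased mean firing rate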
Method in brief: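 Read-out: spike count/recording length, averaged over active electrodes, then AUC across days 5, 7, 9, 12. Rat cortical cultures on MEA; continuous 12-day exposure, media and treatment renewed DIV 5, 9; DMSO baseline.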

[3] = CCTE_Shafer_MEA_dev_per_burst_spike_percent: CCTE's Neural Network Formation Assay for Percent of Spikes in a Burst, Shafer Lab (AID 2284032);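 note: fitted as a decrease in burst spike percentage below DMSO baseline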
Method in brief: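 Value is trapezoidal AUC over recordings on days 5, 7, 9 and 12 of the well-mean fraction of spikes falling in single-electrode bursts; rat cortical cultures exposed continuously from plating, treatment renewed DIV 5 and 9, fitted downward against DMSO.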

[4] = CCTE_Shafer_MEA_dev_active_electrodes_number: CCTE's Neural Network Formation Assay for Number of Active Electrodes, Shafer Lab (AID 2284040; active = hit-call score of the fitted dose curve at least 0.9, where 1 is the maximum;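 note: potency for loss of active electrodes versus DMSO so lower counts are hits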)
Method in brief: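 Developing rat cortical networks on MEAs, exposed DIV 0–12. Value is the AUC of active-electrode counts (≥5 spikes/min) from days 5, 7, 9, 12, relative to DMSO.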

[5] = CCTE_Shafer_MEA_dev_burst_rate: CCTE's Neural Network Formation Assay for Burst Rate, Shafer Lab (AID 2284042);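 note: potency for loss of burst rate below DMSO control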
Method in brief: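 Developmental network assay measuring how 12-day exposure of rat cortical neuron cultures alters bursting on extracellular MEA recordings. Values are AUC of well-mean burst rate across four recording days, relative to DMSO vehicle.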

[6] = CCTE_Shafer_MEA_dev_bursting_electrodes_number: CCTE's Neural Network Formation Assay for Number of Bursting Electrodes, Shafer Lab (AID 2284043; active = hit-call score of the fitted dose curve at least 0.9, where 1 is the maximum;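 note: potency is for loss of bursting electrodes relative to DMSO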)
Method in brief: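 Counted: electrodes with burst rate ≥1 per 2 min in each well. Cells: primary rat cortex, 1.5 x 10^5/well, on 16-electrode MEA wells. Exposure: DIV 0–12, compound renewed DIV 5 and 9. Recording days 5, 7, 9, 12; AUC vs DMSO baseline.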

[7] = CCTE_Shafer_MEA_dev_per_burst_interspike_interval: CCTE's Neural Network Formation Assay for Burst Interspike Interval, Shafer Lab (AID 2284044);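 note: potency for a decrease of within-burst interspike interval below DMSO level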
Method in brief: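 Readout is the average time between spikes inside single-electrode bursts, taken as a well mean across bursting electrodes. Cortical neurons from rat developed networks on MEA plates under continuous 12-day exposure; recordings on days 5, 7, 9 and 12 were integrated by trapezoidal AUC.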

[8] = CCTE_Shafer_MEA_dev_burst_duration_mean: CCTE's Neural Network Formation Assay for Mean Burst Duration, Shafer Lab (AID 2284045);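 note: curve fitted for loss meaning shorter burst duration than DMSO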
Method in brief: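 Network-formation assay in primary rat cortical neurons; treatment spans twelve days of development. Mean burst duration per well is integrated by trapezoidal AUC and fitted in the loss-of-signal direction against DMSO baseline.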

[9] = CCTE_Shafer_MEA_dev_interburst_interval_mean: CCTE's Neural Network Formation Assay for Mean Interburst Interval, Shafer Lab (AID 2284046);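 note: well-mean interburst interval of bursting electrodes as AUC over four recording days; curve fitted for decrease in interburst interval relative to DMSO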
Method in brief: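 Network formation assay in primary rat cortical cultures, exposed from DIV 0 to 12. Mean interburst interval per well, integrated as AUC over four recordings.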

[10] = CCTE_Shafer_MEA_dev_inter_network_spike_interval_mean: CCTE's Neural Network Formation Assay for Mean Inter-network Spike Interval, Shafer Lab (AID 2284047)
Method in brief: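 Compound was given at plating to primary rat cortical neurons and renewed with full medium changes on DIV 5 and 9. Extracellular activity was recorded on days 5, 7, 9, 12; AUC values were fitted for loss relative to DMSO control.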

[11] = CCTE_Shafer_MEA_dev_network_spike_number: CCTE's Neural Network Formation Assay for Number of Network Spikes, Shafer Lab (AID 2284048);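 note: fit as a loss of signal meaning fewer network spikes than DMSO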
Method in brief: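 Extracellular recordings from 16-electrode wells track network formation in rat cortical cultures under continuous treatment from plating. The endpoint is network spike number, expressed as AUC across DIV 5–12 relative to DMSO vehicle.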

[12] = CCTE_Shafer_MEA_dev_network_spike_peak: CCTE's Neural Network Formation Assay for Mean Number of Electrodes in Network Spike, Shafer Lab (AID 2284049);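 note: fitted for loss of signal meaning fewer electrodes in network spikes than DMSO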
Method in brief: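 Continuous 12-day exposure of rat cortical cultures, starting at plating, on MEA plates. Endpoint: electrodes participating in network-spike peaks, AUC across DIV 5–12, DMSO as negative control.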

[13] = CCTE_Shafer_MEA_dev_spike_duration_mean: CCTE's Neural Network Formation Assay for Mean Spike Duration, Shafer Lab (AID 2284051);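 note: mean network spike duration pooled as area under curve over DIV 5 to 12 recordings; potency for a decrease in mean network spike duration versus DMSO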
Method in brief: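 With DMSO as baseline, loss of mean network spike duration was scored from extracellular recordings of rat cortical neurons on MEA plates. Exposure spanned plating to DIV 12; the four recording days were collapsed into one AUC value.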

[14] = CCTE_Shafer_MEA_dev_network_spike_duration_std: CCTE's Neural Network Formation Assay for Standard Deviation of Network Spike Duration, Shafer Lab (AID 2284052);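 note: area under curve of spike duration SD across recording days 5 to 12; hits are decreases in network spike duration SD versus DMSO vehicle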
Method in brief: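 Developing networks of rat cortical neurons were exposed over twelve days in vitro on 48-well MEA plates. Trapezoidal AUC of recordings (DIV 5–12) was analysed for signal loss relative to DMSO vehicle.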

[15] = CCTE_Shafer_MEA_dev_per_network_spike_spike_number_mean: CCTE's Neural Network Formation Assay for Mean Number of Spikes in a Network Spike, Shafer Lab (AID 2284053)
Method in brief: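 First, rat cortical cells (1.5 x 10^5/well) were seeded onto MEA wells; second, dosing began at plating and was refreshed on DIV 5 and 9; finally, network-spike spike counts across DIV 5–12 were summarized as AUC.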

[16] = CCTE_Shafer_MEA_dev_per_network_spike_spike_percent: CCTE's Neural Network Formation Assay for Percent of Spikes in a Network Spike, Shafer Lab (AID 2284054)
Method in brief: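 Developing networks of rat cortical neurons are dosed at day 0 and recorded extracellularly four times up to day 12. The endpoint is the area under the curve of percent spikes in network spikes, fitted in the negative direction relative to DMSO.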

[17] = CCTE_Shafer_MEA_dev_LDH: CCTE's Lactate Dehydrogenase Assay for Cytotoxicity in the Neural Network Formation Assay, Shafer Lab (AID 2284068; active = hit-call score of the fitted dose curve at least 0.9, where 1 is the maximum;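 note: exposure for twelve days from plating with re-dosing on DIV 5 and 9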)
Method in brief: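 Developing rat cortical networks on MEA plates are exposed to compound for 12 days from plating. LDH activity is measured spectrophotometrically, with DMSO as baseline.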

[18] = CCTE_Shafer_MEA_dev_correlation_coefficient_mean: CCTE's Neural Network Formation Assay for Mean Correlation Coefficient, Shafer Lab (AID 2284093);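 note: well mean pairwise spike train correlation integrated as AUC over recording days 5 to 12; potency fitted for loss of correlation relative to DMSO vehicle wells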
Method in brief: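 Extracellular firing from rat cortical networks on 48-well MEAs, DMSO-referenced, negative fitting direction. Compound present from plating to DIV12; mean pairwise correlation per well integrated over DIV5–12 recordings by trapezoidal AUC.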

[19] = UKN2_HCS_IMR90_neural_migration: University of Konstanz (UKN) Leist Lab Neural Crest Cell Migration Assay in human induced IMR90 Pluripotent Stem Cells (UKN2) (AID 2284204); conditions: actives raise or lower the signal
Method in brief: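 Using a 96-well stopper format with PLO/laminin/fibronectin coating, neural crest cells from iPSC migrate in cytokine-supplemented N2-S medium; after 24 h, chemicals are applied for a further 24 h, then cells are imaged after dye staining.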

[20] = IUF_NPC1b_proliferation_BrdU_72hr: Leibniz Research Institute for Environmental Medicine (IUF) 72-hour Neural Progenitor Cell Bromodeoxyuridine (BrdU) Proliferation Assay (NPC1b) (AID 2284207)
Method in brief: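 Neural progenitor spheres of human fetal origin are treated for three days; BrdU added for the last 16 h is quantified by luminescence ELISA, with DMSO as baseline and EGF/FGF omission as positive control.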

[21] = IUF_NPC1a_proliferation_area_72hr: Leibniz Research Institute for Environmental Medicine (IUF) 72-hour Neural Progenitor Cell Proliferation Area Assay (NPC1a) (AID 2284208)
Method in brief: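 hNPC spheres (human fetal cortex, GW 16-19), one per poly-Hema U-bottom well; EGF+FGF medium; dosed day 0, no re-dosing; 72 h, 37C, 5% CO2; phase-contrast sphere area; DMSO = baseline; minus-GF = positive ctrl.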

[22] = IUF_NPC1_viability_72hr: Viability Assessment at 72 hours in the Leibniz Research Institute for Environmental Medicine (IUF) Neural Progenitor Cell Proliferation Assay (NPC1) (AID 2284209)
Method in brief: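 Alamar blue fluorescence (RFU) after 72 h exposure, normalized to DMSO baseline. hNPC spheres from GW 16-19 fetal cortex, single sphere per well in growth-factor medium; no compound renewal.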

[23] = CCTE_Mundy_HCI_Cortical_Synap_Neur_Matur_NeuriteSpotCountPerNeuriteLength: CCTE's Synaptogenesis and Neurite Maturation Assay in rat cortical cells for Neurite Spot Count per Neurite Length, Mundy Lab (AID 2284210)
Method in brief: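 Neurite-associated synapse density (synaptophysin puncta per unit neurite length) is measured by fluorescence high-content imaging in rat cortical cultures treated from DIV 7 and fixed at DIV 12, with DMSO as negative control.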

[24] = CCTE_Mundy_HCI_Cortical_Synap_Neur_Matur_BPCount: CCTE's Synaptogenesis and Neurite Maturation Assay in rat cortical cells for Branch Point Count, Mundy Lab (AID 2284211)
Method in brief: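 In this multiplexed morphology assay, cortical cells from rat receive chemicals at DIV 7 and are fixed at DIV 12, then immunostained and imaged; branch points are counted, with DMSO as baseline.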

[25] = CCTE_Mundy_HCI_Cortical_NOG_NeuriteCount: CCTE's Neurite Outgrowth Assay in rat cortical cells for Neurite Count, Mundy Lab (AID 2284212);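 note: cells fixed about two days after chemical exposure began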
Method in brief: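 Rat cortical primary cells; compound added 2 h post-plating, 1/10 dilution of working solution. Anti-betaIII-tubulin/AF488 ICC; ArrayScan neurite count vs DMSO.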

[26] = CCTE_Mundy_HCI_Cortical_Synap_Neur_Matur_NeuriteLength: CCTE's Synaptogenesis and Neurite Maturation Assay in rat cortical cells for Neurite Length, Mundy Lab (AID 2284214)
Method in brief: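 Read-out: high-content imaging of MAP2-labelled neurites, with synaptophysin and Hoechst co-stain, in rat cortical cultures fixed at DIV 12. Activity fitted in positive direction relative to DMSO baseline.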

Measured: AC50

CC(CNC(=S)[S-])NC(=S)[S-].[Zn+2] (stereo unspecified)
inactive: [1] | [10] | [19] | [21] | [22] | [23]
active: [2] 6.97 µM | [3] 17.4 µM | [4] 16.8 µM | [5] 9.92 µM | [6] 15 µM | [7] 26.2 µM | [8] 9.67 µM | [9] 50 µM | [11] 8.44 µM | [12] 20.9 µM | [13] 8.64 µM | [14] 3.38 µM | [15] 24.7 µM | [16] 91.5 µM | [17] 39.4 µM | [18] 19.7 µM | [20] 50 µM | [24] 50 µM | [25] 31.5 µM | [26] 50 µM
